Screening results from PubChem.
Compounds with a hit are over-represented: about 19% of the library has one in this group of screens.
KB-3-1 cytotox: kills parental KB-3-1 adenocarcinoma cells; actives 1.4% (n = 400,000); KB-3-1 viability, CellTiter-Glo ATP luminescence, 72 h; Potency, µM (doses to about 46.1 µM), hits mostly cytotoxic; note: nearly all actives have a fitted effect of over 60% in size
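Luminescent ATP read-out (CellTiter-Glo) measures survival of drug-naive KB-3-1 cells after 72 h compound exposure at 37 °C. Titration series was screened from lowest to highest concentration, with DMSO vehicle plates as background controls.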
DT40 TDP1 CPT: DT40-hTDP1 cell growth loss with CPT | chicken DT40 Tdp1-/-;hTDP1 cells + 20 nM CPT, ATP luminescence, 48 h | Potency, µM (highest dose often 46.2 µM), for the others: at the highest dose activity change, negative = growth inhibition, actives largely listed as inhibitors | actives 12% (n = 420,000); note: nearly all actives have a fitted effect of over 55% in size
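Cell growth measured by CellTiter-Glo luminescence after a minimum 48 h, 37 C compound exposure with 20 nM CPT in Tdp1-knockout DT40 cells stably expressing hTDP1, seeded 400/well; qHTS titration format.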
TDP1 cell noCPT: qHTS for Inhibitors of human tyrosyl-DNA phosphodiesterase 1 (TDP1): qHTS in cells in absence of CPT | actives 15% (n = 420,000) | DT40 Tdp1-/- hTDP1 cells, no CPT, ATP luminescence, 48 h | AID 686978, 2013 | Potency, µM (series often up to 46.2 µM), without a hit: at the highest dose activity change, negative = growth inhibition, actives largely listed as inhibitors; note: nearly all actives have a fitted effect of over 55% in size
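Growth kinetics read by CellTiter-Glo luminescence after ≥48 hr at 37 °C. Cells: DT40 Tdp1-/- stably carrying human TDP1, 400 per well, compound exposure in the absence of CPT (DMSO vehicle).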
HT1080NT lethal: kills 2HG-producing HT-1080-NT fibrosarcoma cells | Potency, µM (highest dose often 46.1 µM), for inactives: at the highest dose activity, negative = less viability, most hits filed as cytotoxic | actives 1.6% (n = 360,000) | HT-1080-NT fibrosarcoma viability, CellTiter-Glo ATP luminescence, 48 h;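 note: NT is the 2HG producing partner of a matched IDH1 knockdown line; 0% = DMSO-treated cells and -100% = media-only wells without cells; nearly all actives have a fitted effect of over 55% in size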
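HT-1080-NT; 750 cells/well; 5% FBS RPMI; 48 h compound, 37 degrees C; CellTiter-Glo luminescence; curve fitting and curve-class assignment.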
HT1080 IDH1KD tx: kills HT-1080 cells with IDH1 knockdown. Potency, µM (doses to about 46.1 µM), for inactives: top-dose activity, negative = toxicity, hits mostly cytotoxic. actives 2% (n = 360,000). HT-1080 IDH1 knockdown viability, ATP luminescence, 48 h. AID 686971;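 note: 0% = DMSO wells and -100% = cell-free medium wells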
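Assay cells: HT-1080 with IDH1 knockdown, 750 per well, RPMI/5% FBS. Exposure: 48 h at 37 °C following 2 h pre-incubation. Read: CellTiter-Glo luminescence; fitted concentration-response, curve class assigned.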
KB-V1 cytotox: kills drug-selected multidrug resistant KB-V1 cells. KB-V1 MDR cells viability, CellTiter-Glo, 72 h. Potency, µM (top dose mostly 46.1 µM), actives largely listed as cytotoxic. actives 3.4% (n = 400,000); note: nearly all actives have a fitted effect of over 60% in size
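Compound-treated KB-V1 multidrug-resistant cells, 72 h, 37 degrees C; viability by CellTiter-Glo. Fitted qHTS curves give the values.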
Numbers without * were called inactive; i = inactive; ? = inconclusive; · = no result given; + = active, no number; [ ] = dose if it differs, or a comment. Calls come from the whole dose curve; as a rule, active = well fitted curve in the direction sought with a large enough effect; inconclusive = small, poorly fitted or top-dose-only effect, or another doubt; inactive = no such curve, though single readings can be large; an effect the other way counts as inactive or inconclusive. Unless noted, % is set by controls: 0 for no effect and ±100 for the full control effect; potency is the fitted concentration of half-maximal effect.

SMILES	KB-3-1 cytotox	DT40 TDP1 CPT	TDP1 cell noCPT	HT1080NT lethal	HT1080 IDH1KD tx	KB-V1 cytotox
CCc1ccc(CN(C(=O)Nc2cccc(Cl)c2)c2ccccn2)cc1	i	18.4µM*	?	·	·	i
C=CCOC(=O)C1=C[C@H](c2ccc(C(F)(F)F)cc2)[C@@H](CCCO)[C@H](OCC)O1	i	23.1µM*	?	-1.6%	1.9%	i
Cc1ccc2c(c1)[C@H]1[C@H](CO2)[C@H](c2ccccc2)[C@]2(C)C(=O)N(Cc3ccc(F)cc3)CC(=O)N12	?	?	20.6µM*	?	-12.1%	i
Cc1cc(CNCCN(C)C)c(C)n1-c1cc(S(=O)(=O)N2CCOCC2)ccc1N1CCCC1	i	?	16.4µM*	-13.5%	-19.9%	i
COC(=O)c1sc(NC(=O)COc2c(C)cccc2C)nc1C	i	-13.5%	11.6µM*	-1.0%	-0.7%	i
O=S(=O)(N/N=C/c1ccc2c(c1)OCO2)c1ccc(Br)cc1	i	-1.9%	-1.7%	-5.5%	7.7%	i
CCCn1c(CCC(=O)Nc2cc(Cl)c(OC)cc2OC)nc2cccnc21	i	?	16.4µM*	·	·	i
CC(=O)N1c2ccc(S(=O)(=O)NCC3CCC(C(=O)Nc4cccc(C)n4)CC3)cc2CC1C (centres undefined)	?	25.9µM*	18.4µM*	-25.2%	-11.4%	i
O=C1c2oc3ccccc3c(=O)c2C(c2cccc(Cl)c2)N1c1ccccn1 (centres undefined)	·	16.8%	?	·	·	·
COc1ccc(NC(=O)c2cc(C3CCCCN3C(=O)C3CC3)on2)c(C)c1 (centres undefined)	i	?	-23.6%	3.7%	23.8%	i
C/C(=N\NC(=O)c1ccc(Cl)cc1)c1ccc(Br)s1	?	11.6µM*	10.3µM*	-26.8%	-7.5%	i
O=C(CSc1nnc(Cc2cccs2)n1C1CCCCC1)N1CCCc2ccccc21	?	?	?	-15.0%	?	20.6µM*
COc1ccc(C(=O)Nc2cc(Cl)ccc2OC(=O)c2ccc(OC)cc2)cc1	i	?	?	0.0%	-9.5%	i
CO[C@H]1CN(C)C(=O)c2cc(NC(=O)C3CCCC3)ccc2OC[C@@H](C)NC[C@H]1C	i	16.8%	1.8%	17.8%	8.4%	i
COc1ccc2c(c1)C(SCC(=O)NCCc1ccc(Cl)cc1)CC(C)(C)O2 (centres undefined)	i	16.4µM*	?	-5.5%	-14.6%	i
COc1ccc(CNC(=O)c2cnn(-c3ccc(OC)cc3)c2C2CCN(C(=O)OC(C)(C)C)CC2)cc1	i	?	?	·	·	i
O=C(NC1CCN(Cc2ccccc2)CC1)c1ccc2c(c1)OCCCO2	i	-9.7%	-20.2%	-2.8%	-8.7%	i
CCOC(=O)C(C)Sc1nc2c(c(=O)[nH]c(=O)n2C)n1CCc1ccccc1 (centres undefined)	i	-20.0%	-22.9%	-1.9%	-7.0%	i
Cc1csc(NC(=O)CSCc2c(C)noc2C)n1	i	-19.6%	-21.4%	11.5%	11.4%	i
CC1(C(=O)N2CCCCC2)CCN1C(=O)c1ccccc1CCc1ccccc1 (centres undefined)	i	?	14.6µM*	8.3%	6.4%	i
OC1(c2cccnc2)CCN(Cc2ccc3c(c2)CN(Cc2ccsc2)CCO3)CC1	·	8.9%[9.04 µM]	-22.7%	·	·	·
Nc1nc(-c2ccccc2)cc(-c2ccccc2O)n1	i	?	?	-26.0%	?	?
CCN(CC)C(=O)C1=C(C)Nc2nnnn2C1c1cccnc1 (centres undefined)	i	7.0%	4.4%	17.9%	15.4%	i
Cc1c(C(=O)NCCc2ccccc2)oc2ccc(S(=O)(=O)N3CCOCC3)cc12	i	-23.8%	?	-10.8%	-1.2%	i
CSc1nc2sc(-c3ccccc3)cc2c(=O)n1N	?	?	?	2.9%	0.8%	9.2µM*
SMILES	KB-3-1 cytotox	DT40 TDP1 CPT	TDP1 cell noCPT	HT1080NT lethal	HT1080 IDH1KD tx	KB-V1 cytotox
Cc1ccc2c(C)c(C(=O)N3CCC(C(N)=O)(N4CCCCC4)CC3)oc2c1C	i	?	20.6µM*	-6.9%	-22.3%	?
COc1cc(OC)c(OC)cc1CNc1sc2c(c1C(=O)Nc1ccccc1OC)CCC2	i	20.6µM*	20.6µM*	·	·	i
CCOC(=O)c1c(C)[nH]c(C)c1S(=O)(=O)N1CCC(C(=O)Nc2ccccc2CC)CC1	i	?	?	·	·	?
CCOc1cc(NC(=O)Nc2ccc(F)cc2)c(OCC)cc1NC(=O)CC	i	-2.1%	5.3%	14.8%	10.6%	i
Cc1ccc(S(=O)(=O)CCC(=O)N2CCN(c3ccc([N+](=O)[O-])cc3)CC2)cc1	?	18.4µM*	10.3µM*	-3.4%	-1.8%	i
COc1ccc(OCc2cc(C(=O)N(Cc3nccn3C)C(C)C)no2)c2ccccc12	i	20.6µM*	11.6µM*	1.9%	-11.5%	i
COc1cc(C(=O)NC(C)Cc2ccccn2)ccc1OC1CCN(C(C)=O)CC1 (centres undefined)	i	3.6%	12.0%	1.0%	13.3%	i
CC(C)Oc1ccc(CNC(=S)N/N=C/c2cccnc2)cc1	?	?	?	-21.2%	-29.3%	?
Cc1ccccc1Cn1cc(NC(=O)c2noc3c2CC(C(C)(C)C)CC3)cn1 (centres undefined)	i	-37.4%	-27.7%	?	?	18.4µM*
CC1CN(S(=O)(=O)c2cc(C(=O)N(CCc3ccccc3)Cc3ccccc3)ccc2Cl)CC(C)O1 (centres undefined)	i	11.6µM*	10.3µM*	-14.6%	-12.8%	?
